From PubChem BioAssay AID1851 (National Center for Advancing Translational Sciences (NCATS), 2009)
About 5,100 (32%) of roughly 16,000 compounds were called active. Not shown: some 25% with an inconclusive outcome. Some of the results follow. A number with no mark means an inactive call. The call rests on the fitted dose curve; in most records, active means well fitted curve in the direction sought with a large enough effect; inconclusive means small, poorly fitted or top-dose-only effect, or effect the other way; inactive means no such curve, though single readings can be large or run the other way.

target: Cytochrome P450 3A4 (Homo sapiens) (UniProt P08684); assay: Cytochrome panel assay with activity outcomes; conditions: recombinant CYP, pro-luciferin dealkylation, luminescence, p450-cyp3a4; series mostly up to 57.1 µM
On the % scale 0 is the no-effect control and ±100 the full control effect.

Cytochrome P450 3A4 (Homo sapiens), sequence (P08684 whole entry, looked up): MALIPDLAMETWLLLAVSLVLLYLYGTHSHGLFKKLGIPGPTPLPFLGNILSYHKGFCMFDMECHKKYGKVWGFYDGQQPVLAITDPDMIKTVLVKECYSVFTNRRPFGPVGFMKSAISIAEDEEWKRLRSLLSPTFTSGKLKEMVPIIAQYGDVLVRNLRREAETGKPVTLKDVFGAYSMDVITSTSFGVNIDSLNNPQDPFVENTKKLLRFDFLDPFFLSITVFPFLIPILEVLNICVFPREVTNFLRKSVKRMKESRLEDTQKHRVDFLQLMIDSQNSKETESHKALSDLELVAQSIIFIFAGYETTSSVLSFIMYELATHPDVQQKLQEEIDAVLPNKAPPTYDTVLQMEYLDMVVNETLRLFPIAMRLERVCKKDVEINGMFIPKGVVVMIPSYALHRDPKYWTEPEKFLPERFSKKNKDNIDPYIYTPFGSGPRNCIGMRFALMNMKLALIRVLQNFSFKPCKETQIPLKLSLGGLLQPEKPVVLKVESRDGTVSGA

| Compound | AC50 | activity, negative = inhibition |
| --- | --- | --- |
| O=C(CS(=O)c1cccc(C(F)(F)F)c1)Nc1ccccc1Cl (centres undefined) | 7.94 µM (active) |  |
| Cc1cc(C)nc(NS(=O)(=O)c2ccc(N)cc2)n1 | inactive |  |
| CN(C)CCO[C@](C)(c1ccccc1)c1ccccn1 | inactive |  |
| O=C1CC[C@H](NC(=O)c2ccccc2)C(=O)N1 |  | -12.3% [at 11.4 µM] |
| Brc1ccc(-c2nnc(-c3cccc(Br)c3)o2)cc1 | inactive |  |
| CCOc1ccc(C(C)=O)cc1N1C(=O)C2C(C1=O)C1C=CC2C12CC2 (centres undefined) | inactive |  |
| O=[N+]([O-])c1cccc(-c2nc(-c3ccncc3)no2)c1 | 0.562 µM (active) |  |
| O=C(O)C1C2C=CC(C2)C1C(=O)N1CCN(C/C=C/c2ccccc2)CC1 (centres undefined) | inactive |  |
| N#Cc1c(NC(=O)CCN2C(=O)c3ccccc3C2=O)oc(-c2ccccc2)c1-c1ccccc1 | 3.98 µM (active) |  |
| Cn1c(=O)c2[nH]c(CCCCc3nc4c([nH]3)c(=O)n(C)c(=S)n4C)nc2n(C)c1=S | 1.26 µM (active) |  |
| COc1ncc2nc(-c3cc(F)cc(F)c3)c(=O)n(-c3ccccc3)c2n1 | inactive |  |
| O=C(c1cnccn1)N1CCC2(CCCN(c3ccccc3)C2)CC1 | 1.58 µM (active) |  |
| CCC(=O)NNc1cc(=O)c2c(=O)n(C)c(=O)n(C)c2[nH]1 |  | 1.3% [at 2.29 µM] |
| CC12CC[C@@H]3c4ccc(OP(=O)(O)O)cc4CCC3C1CCC2=O (some centres undefined) |  | 5.91% [at 11.4 µM] |
| O=C(COC(=O)COc1ccccc1)Nc1ccc(OC(F)(F)F)cc1 | inactive |  |
| COc1ccc2[nH]cc(CCNc3ncnc4ccc(-c5ccc(C(=O)N(C)C)cc5)cc34)c2c1 | 2.51 µM (active) |  |
| C=CC1=C(C(=O)O)N2C(=O)[C@@H](NC(=O)/C(=N\OCC(=O)O)c3csc(N)n3)[C@@H]2SC1 |  | -9.56% [at 25.6 µM] |
| CC(C)Cc1nnc(NC(=O)c2ccc([N+](=O)[O-])cc2)s1 | inactive |  |
| CCOc1ccc(/C=C/C2=Cc3c(sc(NC(=O)CSc4n[nH]c(N)n4)c3C#N)C(C)(C)C2)cc1 | 15.8 µM (active) |  |
| Oc1ccc(Cn2c(-c3ccc(O)cc3)nc3ccccc32)cc1 |  | -21.1% [at 11.4 µM] |
| CC1=CC(=C2C(=O)c3ccccc3C2=O)C=C(C)N1Cc1ccco1 | 14.1 µM (active) |  |
| O=c1c(-c2ccc(F)cc2)nc2cnc(N3CCNCC3)nc2n1Cc1ccc(F)cc1 | 7.94 µM (active) |  |
| CC1(C)S[C@@H]2[C@H](NC(=O)[C@@H](NC(=O)N3CCNC3=O)c3ccccc3)C(=O)N2[C@H]1C(=O)O |  | 0.608% [at 25.6 µM] |
| CO/N=C(/C)CCC(=O)OC[C@@H]1O[C@H](C#Cc2ccccc2)C=C[C@@H]1Oc1ccc(C)cc1 | 3.98 µM (active) |  |

| Compound | AC50 | activity, negative = inhibition |
| --- | --- | --- |
| Nc1ccn([C@@H]2CC[C@H](CO)O2)c(=O)n1 | inactive |  |
| COc1ccc(NC(=O)Cn2cccc2)c(OC)c1 | inactive |  |
| CCNC(=S)NNC(=O)CCn1c2ccccc2c2ccccc21 | 4.47 µM (active) |  |
| COc1ccc(CC(=O)Nc2cccc(/C(C)=N/NC(=O)c3cccc([N+](=O)[O-])c3)c2)cc1 | 2 µM (active) |  |
| COc1ccccc1NC(=O)c1nn(-c2cccc(C(F)(F)F)c2)ccc1=O | 20 µM (active) |  |
| Cc1[nH]n(-c2ccccc2)c(=O)c1CCOC(=O)c1ccc(C(F)(F)F)cc1 | 14.1 µM (active) |  |
| CCOC(=O)C1CCN(C(=O)C2CCN(c3nc4ccc(OC)cc4s3)CC2)CC1 | inactive |  |
| CCC(C)(C)c1ccc(Oc2cccc(C(=O)O)c2)cc1 |  | -2.44% [at 11.4 µM] |
| CN(C)c1ccc(-c2noc(C3CCN(S(=O)(=O)c4cccc(C(=O)O)c4)CC3)n2)cc1 | inactive |  |
| COc1ccc2[nH]c(-c3ccccc3)c(CCNC(C)=O)c2c1 | 12.6 µM (active) |  |
| CCN1CCC[C@H]1CNC(=O)c1c(OC)ccc(Br)c1OC | inactive |  |
| CNC(=O)c1c(I)c(C(=O)NCC(=O)Nc2c(I)c(C(=O)O)c(I)c(C(=O)NCCO)c2I)c(I)c(N(C)C(C)=O)c1I |  | -1.74% [at 25.6 µM] |
| C/C(=N/NC(=O)c1ccc(NC(=O)c2ccc(F)cc2)cc1)c1ccccc1 |  | 15.1% [at 0.457 µM] |
| Cc1nc(SCC(=O)Nc2ccc3c(c2)OCCO3)c2oc3ccccc3c2n1 | 7.94 µM (active) |  |
| COc1cccc(/C=N/n2c(=S)n(C)c3cc(C)c(C)cc32)c1OC |  | -9.43% [at 2.29 µM] |
| N=C(N)N1CCc2ccccc2C1 |  | -3.56% [at 25.6 µM] |
| Cc1ccccc1-c1cc(N(C)Cc2ccco2)ncn1 | inactive |  |
| CN(C1CCCCC1)S(=O)(=O)c1ccc(NC(=S)NC(=O)c2cccs2)cc1 | 3.98 µM (active) |  |
| N[C@H](CCC(=O)N[C@H](CSN=O)C(=O)NCC(=O)O)C(=O)O | inactive |  |
| COc1ncc2nc(-c3ccccc3)c(=O)n(-c3ccccc3)c2n1 | inactive |  |
| COc1ccc(Oc2ncc3nc(-c4ccc(F)cc4)c(=O)n(C)c3n2)cc1 | 3.98 µM (active) |  |
| CCNc1ncc2nc(C)c(=O)n(Cc3cccs3)c2n1 | 15.8 µM (active) |  |
| COC(=O)[C@@]1(Cc2ccc(F)cc2)[C@H]2c3cc(C(=O)N4CCCC4)n(Cc4c(CO)[nH]cc(C)c4=O)c3C[C@H]2CN1C(=O)c1ccccc1 | 2 µM (active) |  |
| CC(C)CC(C(=O)NCC1CCCO1)N(C(=O)Cn1nnc(-c2ccc(F)cc2)n1)c1cccc(C(F)(F)F)c1 (centres undefined) | 10 µM (active) |  |

| Compound | AC50 | activity, negative = inhibition |
| --- | --- | --- |
| C[C@@H]1O[C@@H](n2cc(F)c(=O)[nH]c2=O)[C@H](O)[C@@H]1O | inactive |  |
| CN(C)c1nc(-c2ccccc2C(F)(F)F)nc2ccccc12 | inactive |  |
| Cc1ccccc1Cn1cc(NC(=O)CSc2nc3c(c(C(F)(F)F)n2)CCc2ccccc2-3)cn1 | 5.01 µM (active) |  |
| CNc1cc(-c2c(C)noc2C)ncn1 | inactive |  |
| COC(=O)COc1cccc(NC(=O)c2ccc(C)cc2)c1 | 17.8 µM (active) |  |
| COC(=O)Cn1c(=O)c2c(nc(Br)n2Cc2ccccc2Cl)n(C)c1=O |  | -4.19% [at 2.29 µM] |
| CN(C)c1ncc2ncc(=O)n(CCc3ccccc3)c2n1 | inactive |  |
| O=C(O)COc1ccc(-c2nccc(-c3cccs3)n2)cc1 | inactive |  |
| O=C(Nc1ccc(-n2nncc2-c2ccco2)cc1)c1ccc(F)cc1 | 0.708 µM (active) |  |
| COc1ccc(C2=NOC(C(=O)Nc3ccc(C(C)=O)cc3)C2)cc1OC (centres undefined) | 8.91 µM (active) |  |
| COc1cccc(C2NC(c3cccc(OC)c3O)C(C)C(=O)C2C)c1O (centres undefined) | 12.6 µM (active) |  |
| Cc1noc(C)c1-c1nc(N2CCN(C)CC2)c2ccccc2n1 | inactive |  |
| O=S(=O)(Nc1cccnc1Cl)c1ccc2c(c1)OCCO2 |  | 7.34% [at 2.29 µM] |
| Cc1ccc(C(OC(=O)c2ccco2)C(=O)NC2CCCCC2)cc1 (centres undefined) |  | -11.1% [at 2.29 µM] |
| COc1ccc(-c2cc([C@H](O)[C@@H]3CCCCN3)c3ccccc3n2)cc1 |  | -6.63% [at 11.4 µM] |
| CN(C)C(=O)c1ccc(-c2ccc3ncnc(N4CCC(C(=O)O)CC4)c3c2)cc1 | inactive |  |
| CCC(=O)Nc1c2c(nc3c1CCC3)CCCC2 | inactive |  |
| O=C(O)c1ccc(Nc2ccnc3cc(Cl)ccc23)cc1O |  | -7.77% [at 11.4 µM] |
| COc1cccc(C(C(=O)Nc2ccc(F)cc2)N(C(=O)Cn2nnc3ccccc32)C2CC2)c1 (centres undefined) | 2.82 µM (active) |  |
| COc1cccc(-c2nc(NCCc3c[nH]c4ccc(OC)cc34)c3ccccc3n2)c1 | 2 µM (active) |  |
| COc1cccc(N=Cc2c[nH][nH]c2=O)c1 | 14.1 µM (active) |  |
| CCNC(=O)COC(=O)c1cc(-c2ccc(OC)cc2)nc2ccccc12 | 14.1 µM (active) |  |
| NC(=O)C1(N2CCCCC2)CCN(C(=S)Nc2ccc(Cl)cc2)CC1 | inactive |  |
| Cc1ccccc1CSc1nsc(N)n1 | 25.1 µM (active) |  |

| Compound | AC50 | activity, negative = inhibition |
| --- | --- | --- |
| c1ccc2cc(-c3csnn3)ccc2c1 | inactive |  |
| O=C(O)C1=CCNCC1 | inactive |  |
| O=C(N/N=C/c1cc([N+](=O)[O-])ccc1N1CCNCC1)c1ccc([N+](=O)[O-])cc1 | inactive |  |
| CCn1c(-c2ccc(N(C)C)cc2)nc2ccccc21 | 10 µM (active) |  |
| CSc1nc(NC2CCCC2)c([N+](=O)[O-])c(NC2CCCC2)n1 | inactive |  |
| O=C(/C=C\c1ccc(O)c(O)c1)O[C@@H]1C[C@](O)(C(=O)O)C[C@@H](O)[C@@H]1O |  | -6.55% [at 25.6 µM] |
| CCN1C(=O)[C@H]2[C@H]3[C@H](O)[C@H](O)C/C(=N/OCC(C)C)[C@H]3CC[C@@H]2C1=O |  | 19.2% [at 11.4 µM] |
| Cc1ccc(CNC(=O)CN2C(=O)COc3ccc(C)cc32)cc1 | 1.78 µM (active) |  |
| CCC/C=C(\CCC)C(NS(=O)(=O)c1ccc(-c2ccccc2)cc1)c1ccc(C(=O)OC)cc1 (centres undefined) | inactive |  |
| O=C(c1cc(C(F)(F)F)cc(C(F)(F)F)c1)N1CCC2(CC1)CCN(c1ccccn1)CC2 | inactive |  |
| Fc1cc(Br)ccc1NC(=S)NCCc1ccccc1 | 15.8 µM (active) |  |
| CSc1ccc2nnc(-c3cccc(F)c3)n2n1 | inactive |  |
| COc1cccc(-n2ccnc2SCC(=O)Nc2nccs2)c1 | 3.55 µM (active) |  |
| O=C(Cn1nnc2ccccc21)N/N=C\C=C\c1ccccc1 | inactive |  |
| C#CCCCO/N=C1/C[C@@H](O)[C@@H](O)[C@@H]2[C@@H]3C(=O)N(CC)C(=O)[C@H]3CC[C@@H]12 |  | -23.5% [at 11.4 µM] |
| CC(C)[C@](N)(C(=O)O)c1ccccc1 |  | -13.2% [at 11.4 µM] |
| c1cncc(-c2nnc3n2C2(CCCCC2)Cc2ccccc2-3)c1 | 1 µM (active) |  |
| COC(=O)c1ccc(NC(=O)c2ccccc2NS(=O)(=O)c2ccccc2)cc1 | 7.94 µM (active) |  |
| CCN1CCCC1CNC(=O)C(=O)Nc1ccccc1OC (centres undefined) | inactive |  |
| COc1cc2ccc(=O)oc2cc1O |  | -6.97% [at 25.6 µM] |
| COc1ccccc1CCn1c(=O)c(-c2cccs2)nc2cncnc21 | 3.16 µM (active) |  |
| CCCn1nnnc1NC(=O)c1ccc(C)cc1Cl | inactive |  |
